The record followed here is PubChem BioAssay AID720517 (National Center for Advancing Translational Sciences (NCATS), 2013).

Structures are written as SMILES. Records with an inconclusive call do not appear. Entries that show only a call come without a potency. Active and inactive are the calls of the source. Calls come from the whole dose curve; as a rule, active = well fitted activation curve with a large enough effect; inconclusive = small, poorly fitted or top-dose-only effect; inactive = flat fitted curve, though single readings scatter.

The nature of this assay: qHTS for Inhibitors of Cell Surface uPA Generation: FP59 Counterscreen for Cherry-picked Compounds. As to conditions: FP59 anthrax toxin cytotoxicity counterscreen, cells; series mostly up to 115 µM.
As for `COc1cc2oc(=O)ccc2cc1[C@H](O)[C@@H](O)C(C)(C)O`, the Potency result was “inactive”. For `CCOC(=O)c1c(NC(=O)COc2ccccc2C#N)sc2c1CC(C)(C)NC2(C)C` the value was “inactive”; for `COc1cccc(CN(C)C(=O)c2cc(S(=O)(=O)N3CCCC3)ccc2C)c1OC`, “inactive”; for `O=C(CCS(=O)(=O)c1ccc2c(c1)NC(=O)CS2)NCCc1ccc(Cl)cc1`, “inactive”. As for `CC(C)(C)S(=O)(=O)N1C[C@H]2CC/C=C\C/C(c3ccccc3)=C\2[C@@H]1CCO`, the Potency result was “inactive”. For `CC(=O)[C@@]1(O)[C@H](C)CC2C3CC=C4CC(OP(=O)(O)O)CC[C@]4(C)C3CC[C@@]21C` (stereo partly specified) the value was “inactive”; for `CC1(C)CC2(CC(c3ccccc3)Oc3cc(O)ccc32)NC(=S)N1` (stereo unspecified), “inactive”. The value for `CCN(CC)CCCNC(=O)c1cn(C)c(=O)c2c1c1ccccc1n2C` was “inactive”; that for `CC1Cc2nc(SCC(=O)N3CCCC3)n(C)c(=O)c2S1` (stereo unspecified) was “inactive”; that for `CC[C@]1(C(=O)OC)[C@H]2C(=O)N(C)C(=O)[C@H]2[C@H]2CN(C)C(=NC3CCCCC3)N21` was “inactive”.

Consider `Cc1cc(=O)n2nc(N3CCCC(C(=O)NCc4ccc(Cl)cc4)C3)sc2n1` (stereo unspecified), for which the Potency entry is “inactive”. For `O=C(Nc1ccc(N2CCOCC2)cc1)c1ccc(Cl)c(S(=O)(=O)N2CCCC2)c1` the value was “inactive”; for `Cc1nc2ncccn2c1-c1csc(Nc2ccc(S(N)(=O)=O)cc2)n1`, “inactive”.

Turning to `CC(=O)Nc1nc2ccccc2[nH]1`, the Potency result is “inactive”.

On to `CC1(C)CC(=O)C([N+](=O)[O-])=C(NCCCC(=O)O)C1`, for which the Potency result is “inactive”. Consider `O=C(O)COc1ccccc1/C=N/NC(=O)CNC(=O)c1ccco1`, for which the Potency entry was “inactive”. In the case of `Cc1[nH]c(=O)[nH]c(=O)c1S(=O)(=O)N1CCCc2ccccc21`, the Potency entry was “inactive”. The value for `Cc1ccc2[nH]c(CN3CCN(C)C(CCO)C3)c(C)c2c1` (stereo unspecified) was “inactive”. The value for `CN1CCN(c2ccc(S(=O)(=O)N3CCOCC3)cc2NC(=O)CSCc2ccccc2)CC1` was “inactive”.

Take `CC(=O)Nc1sc(C)c(C)c1C(=O)OCC(=O)NC(C)c1ccccc1` (stereo unspecified): the Potency result was “inactive”. The value for `O=C(CNC(=O)N1CC(=O)Nc2ccccc21)Nc1cc(Cl)ccc1Cl` was “inactive”.
